PubChem BioAssay AID1917 (Vanderbilt High Throughput Screening Facility, 2009)
In all, about 3,000 compounds went through this assay and about 1,600 (53%) were called active. Roughly 10% stayed inconclusive and do not appear here.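 The calls were made as follows: active = Flux at 10 µM at least 3 SD below or above vehicle control mean in one or both replicates; inconclusive = no clear call, values can overlap the other calls; inactive = the rest.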 The set was probably picked from earlier hits. The list is a sample of the results.

Each molecule was assayed against ATP-sensitive inward rectifier potassium channel 1 (Homo sapiens) (UniProt P48048) (assay: ROMK channel modulator hit retest, confirmation, cell-based, thallium flux, duplicate, resupplied hits (AID 1917)). Details: fluorescence ratio, at 10 µM, active compounds read low.
Sequence of ATP-sensitive inward rectifier potassium channel 1 (Homo sapiens) (P48048 whole entry, looked up): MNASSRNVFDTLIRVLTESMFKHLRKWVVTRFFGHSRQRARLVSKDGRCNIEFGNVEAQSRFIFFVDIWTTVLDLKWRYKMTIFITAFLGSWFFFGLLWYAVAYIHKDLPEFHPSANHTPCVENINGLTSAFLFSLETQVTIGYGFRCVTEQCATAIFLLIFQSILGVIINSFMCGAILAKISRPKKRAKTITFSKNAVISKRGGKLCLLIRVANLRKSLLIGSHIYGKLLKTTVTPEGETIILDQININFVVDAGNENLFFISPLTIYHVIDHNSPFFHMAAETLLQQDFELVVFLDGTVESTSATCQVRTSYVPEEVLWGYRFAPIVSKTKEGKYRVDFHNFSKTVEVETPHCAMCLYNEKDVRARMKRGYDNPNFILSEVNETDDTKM

| SMILES | normalized thallium flux (F/F0 slope) |
| --- | --- |
| CSc1nc2nc3c(c(=O)n2[nH]1)CCC3 | 0.0761 (inactive) |
| O=C(/C=C/c1ccc(Cl)c([N+](=O)[O-])c1)c1cccnc1 | 0.0474 (active) |
| O=C1c2cccc3c([N+](=O)[O-])ccc(c23)C(=O)N1CC1CCCO1 (configuration not stated) | 0.0565 (active) |
| CCN1C(=O)/C(=C2/Sc3ccccc3N2CCCS(=O)(=O)O)SC1=S | 0.0827 (inactive) |
| O=C(Cc1ccc(Br)cc1)N1CCN(c2ccccn2)CC1 | 0.0628 (active) |
| Cn1c(SCC(=O)N2CCCc3ccccc32)nc2ccccc2c1=O | 0.0629 (active) |
| Cc1cccn2c(=O)c3cc(C(=O)N4COCC4(C)C)n(C)c3nc12 | 0.0444 (active) |
| CCC(c1nnnn1C1CCCC1)N(Cc1cccs1)Cc1cc2cccc(C)c2[nH]c1=O (configuration not stated) | 0.0635 (active) |
| COc1ccc(C(=O)OCC(=O)c2ccc(C)c(S(=O)(=O)N3CCOCC3)c2)cc1OC | 0.0776 (inactive) |
| Cc1cccc(-n2c(SCC(=O)Nc3cccc(S(=O)(=O)NC4=NCCCCC4)c3)nc3ccccc3c2=O)c1C | 0.0482 (active) |
| O=C(O)c1ccc2c(c1)C(=O)N(c1ccc(/C=C/C(=O)c3ccccc3)cc1)C2=O | 0.0504 (active) |
| CCOC(=O)C1=C(C)N=c2s/c(=C\C(=O)OC)c(=O)n2C1c1ccc(OC)cc1 (configuration not stated) | 0.0406 (active) |
| COC(=O)Cn1cc(/C=C/[N+](=O)[O-])c2ccccc21 | 0.0436 (active) |
| O=C1COc2ccc(NC(=O)N3CCN(c4ccc(F)cc4)CC3)cc2N1 | 0.0765 (inactive) |
| CC(NCc1ccccc1OC1CCCC1)c1ccccc1 (configuration not stated) | 0.0563 (active) |
| CN(NC(=O)c1ccccc1F)c1nc(C(F)(F)F)nc2ccccc12 | 0.0894 (inactive) |
| Cc1cc(NC(=O)/C=C/C(=O)N(c2ccccc2C)C(C(=O)NC2CCCC2)c2ccc(F)cc2)no1 (configuration not stated) | 0.0543 (active) |
| N#C/C(=C\c1ccccc1C(F)(F)F)C(=O)Nc1ccccc1F | 0.0489 (active) |
| COc1ccccc1-n1c(=S)[nH]c2c(sc(=S)n2-c2ccc(C)cc2C)c1=O | 0.0774 (inactive) |
| CCOC(=O)Cc1csc(SCC(=O)NC(C)C23CC4CC(CC(C4)C2)C3)n1 (configuration not stated) | 0.0513 (active) |
| NC(=O)c1ccccc1N(Cc1ccccc1)S(=O)(=O)c1ccccc1 | 0.0757 (inactive) |
| CC(NC(=O)CC1SC(N)=NC1=O)c1ccccc1 (configuration not stated) | 0.087 (inactive) |
| Cc1nc2ccccc2nc(=O)c1NNc1ccc([N+](=O)[O-])cc1 | 0.0842 (inactive) |

| SMILES | normalized thallium flux (F/F0 slope) |
| --- | --- |
| O=C(Nc1ccccc1-c1ccccc1)c1cccs1 | 0.0658 (active) |
| Nc1ccccc1SC(C[N+](=O)[O-])c1ccccc1 (configuration not stated) | 0.0367 (active) |
| O=C(CCl)N(Cc1cccc([N+](=O)[O-])c1)c1cccc(Cl)c1 | 0.0469 (active) |
| C=CCOc1cccc(CNn2cn[nH]c2=S)c1 | 0.0819 (inactive) |
| COc1ccc(-c2[nH]ncc2CN(C)Cc2c(C)n[nH]c2C)c(OC)c1 | 0.0773 (inactive) |
| CCCS(=O)(=O)N1CCC(C(=O)NCCCN(C)Cc2ccccc2)CC1 | 0.0759 (inactive) |
| CCCOc1ccc(C(=O)C(CCC(CNCC)C(=O)c2ccc(OCCC)cc2)CNCC)cc1 (configuration not stated) | 0.0393 (active) |
| O=C(Cc1ccccc1Cl)N1CCN(c2ccccn2)CC1 | 0.0716 (inactive) |
| COc1cc2c(cc1OC)C(/C=C/c1ccco1)=NCC2 | 0.0485 (active) |
| COc1ccc2[nH]c(=O)c(CNc3ccc(C)c(C)c3)cc2c1 | 0.0713 (inactive) |
| CC(C)(c1ccccc1)c1ccc(OCCN)cc1 | 0.0605 (active) |
| Cc1ccc2c(=O)oc(N(C)C)nc2c1 | 0.0826 (inactive) |
| CCCN(CCC)CC(O)COc1ccccc1C(=O)Nc1ccccc1 (configuration not stated) | 0.055 (active) |
| COC(=O)C[n+]1cccc2ccccc21 | 0.0529 (active) |
| CCOc1ccc(-n2cnnn2)cc1S(=O)(=O)N1CCC(C)CC1C (configuration not stated) | 0.0657 (active) |
| CN(C)c1ccc(C=C2C(=O)OC3(CCCC3)OC2=O)cc1 | 0.0453 (active) |
| CCOc1ccc2nc(N3CCCN(C(=O)Nc4ccccc4C)CC3)c(C#N)cc2c1 | 0.0592 (active) |
| O=C(Nc1nnc(SCc2ccccc2Cl)s1)c1cccc([N+](=O)[O-])c1 | 0.0638 (active) |
| CNC(=O)/C(C#N)=C/c1c(F)cccc1Cl | 0.0423 (active) |
| Cc1nnnn1/C(=C\c1ccccc1)C(=O)OCC(=O)N1CC2(C)CC1CC(C)(C)C2 (configuration not stated) | 0.0442 (active) |
| CCC(C)(C)n1nnnc1C(c1cccs1)N1CCN(c2nc3ccccc3s2)CC1 (configuration not stated) | 0.0713 (inactive) |
| COc1ccccc1-n1c(C)nc2cc(C(=O)NCc3ccc4c(c3)OCO4)ccc21 | 0.0924 (inactive) |
| CC(C)(C)CC(C)(C)NCC(O)COCCOc1ccc(Br)cc1 (configuration not stated) | 0.0489 (active) |

| SMILES | normalized thallium flux (F/F0 slope) |
| --- | --- |
| N#C/C(=C\C1=C(N2CCOCC2)C(=C\c2ccccc2)/CC1)C(=O)Nc1ccccc1F | 0.0509 (active) |
| COc1ccc(Nc2cc(C)nc(-n3nc(C)cc3C)n2)cc1 | 0.0854 (inactive) |
| Cc1ccc(C(=O)C[n+]2cc(-c3ccccc3)n3c2CCCCC3)cc1 | 0.0564 (active) |
| O=C(CN1CCOCC1)N/N=C/c1ccc(-c2ccc(Br)cc2)o1 | 0.0674 (active) |
| COc1ccc(Br)cc1C(=O)Nc1cccc(C)c1C | 0.0855 (inactive) |
| Cc1cc(C(C)(C)C)oc1C(=O)N(CC(=O)NC1CCCC1)Cc1ccc(Cl)cc1 | 0.0748 (inactive) |
| COc1ccc([N+](=O)[O-])cc1N(CC(O)CN(CC(C)C)CC(C)C)S(=O)(=O)c1ccc(C)cc1 (configuration not stated) | 0.0621 (active) |
| O=C1C(=O)N(c2ccccc2)c2ccccc21 | 0.0906 (inactive) |
| O=[N+]([O-])c1ccc(N=Cc2c(O)ccc3ccccc23)cc1 | 0.064 (active) |
| CCOC(=O)N/N=C1\CC(C)S(=O)(=O)c2ccc(Cl)cc21 (configuration not stated) | 0.0738 (inactive) |
| CN1CCN(c2ccc(S(=O)(=O)N3CCCCC3)cc2NC(=O)Cc2ccccc2F)CC1 | 0.0614 (active) |
| O=C(Nc1ccc(N2CCOCC2)cc1)c1ccc(-c2ccccc2[N+](=O)[O-])o1 | 0.108 (active) |
| CSc1cccc(NC(=S)N(Cc2ccccc2)Cc2ccccn2)c1 | 0.0791 (inactive) |
| Cc1cc(/C=N/NC(N)=O)c(C)n1C1CCCCC1 | 0.0777 (inactive) |
| CCOc1ccc2nc(Cl)c(C3CC(c4ccccc4)=NN3C(=O)c3cccs3)cc2c1 (configuration not stated) | 0.084 (inactive) |
| CC(C)CN(CC(C)C)CC(O)CN(c1ccccc1)S(=O)(=O)c1ccccc1[N+](=O)[O-] (configuration not stated) | 0.0763 (inactive) |
| N=c1n(CCc2ccccc2)c2ccccc2n1Cc1ccccc1F | 0.0479 (active) |
| C=CCn1cnc2scc(-c3ccccc3)c2c1=O | 0.049 (active) |
| CCCCc1nc(NCCN)c(C#N)c2c1CSC(C)(C)C2 | 0.0552 (active) |
| O=C(CCN1CCc2ccccc2C(O)(c2ccccc2)C1)c1ccc2c(c1)OCCO2 (configuration not stated) | 0.0602 (active) |
| O=C(CN1C(=O)NC2(CCCCC2)C1=O)NCCC1=CCCCC1 | 0.0839 (inactive) |
| Cc1cc(Br)ccc1NC(=O)c1cnc(N2CCN(c3ccccn3)CC2)c2ccccc12 | 0.0609 (active) |
| COc1ccc(C(CCNCc2ccccc2F)c2ccc(F)cc2)cc1 (configuration not stated) | 0.0609 (active) |

| SMILES | normalized thallium flux (F/F0 slope) |
| --- | --- |
| Cc1cc2cc(CN(Cc3cccs3)Cc3nnnn3CC3CCCO3)c(=O)[nH]c2cc1C (configuration not stated) | 0.0575 (active) |
| Clc1ccc(-n2nnnc2-c2cnc(-c3ccccn3)nc2-c2cccs2)cc1 | 0.0713 (inactive) |
| O=C(/C=C/c1ccc(Cl)c([N+](=O)[O-])c1)c1ccc(O)cc1 | 0.0498 (active) |
| Cc1ccc(C)c(NC(=O)CSc2nc3c(oc4ccccc43)c(=O)n2-c2ccccc2)c1 | 0.077 (inactive) |
| CC(=O)Nc1cccc(OCC(=O)/C=C2\N(C)c3ccccc3C2(C)C)c1 | 0.0622 (active) |
| CNc1nccc(-c2ccc(Cl)cc2)c1C#N | 0.0744 (inactive) |
| O=C(/C=C/Sc1ncn[nH]1)c1ccc(Cl)cc1 | 0.0389 (active) |
| N=c1c2c(-c3ccccc3)c(-c3ccccc3)n(Cc3ccccc3)c2ncn1CCCO | 0.0532 (active) |
| CC1=CC2=NC(=O)/C(=C/c3coc4ccccc4c3=O)C(=N)N2O1 | 0.0388 (active) |
| Fc1ccc2[nH]c3c(N4CCSCC4)ncnc3c2c1 | 0.0617 (active) |
| Cc1ccc(S(=O)(=O)C2(S(=O)(=O)c3ccc(C)cc3)CCCC2)cc1 | 0.0776 (inactive) |
| N#Cc1c(N)n(CCOC(=O)c2ccc(Cl)cc2)c2nc3ccccc3nc12 | 0.0672 (active) |
| COc1ccccc1N1CCN(CCCCOc2ccc(F)cc2)CC1 | 0.0581 (active) |
| COc1ccc(N=Cc2c(O)[nH]c3ccccc23)cc1OC | 0.0799 (inactive) |
| CCCC(c1nnnn1C(C)(C)C)N1CCN(Cc2ccccc2)CC1 (configuration not stated) | 0.0716 (inactive) |
| O=C(Cn1nc(CNc2ccc(Cl)cc2)[n+]2c1CCCCC2)c1ccc(Cl)cc1 | 0.0549 (active) |
| c1ccc2c(c1)CSc1sccc1C2=C1CCNCC1 | 0.0498 (active) |
| C#CCOCCOCCOCCNc1nc(N2CCN(C(=O)[C@H](CCC(=O)O)n3cc(C(N)CO)nn3)CC2)nc(N2CCN(C(=O)[C@H](CCCCN)n3cc(C(N)[C@H](C)CC)nn3)CC2)n1 (some centres not stated) | 0.0789 (inactive) |
| COc1ccc(C2=CC(c3cccc(OC)c3)n3nnnc3N2)cc1 (configuration not stated) | 0.0704 (inactive) |
| CCSc1sc(CC)cc1C=O | 0.106 (active) |
| Cc1ccc(N2C(=O)C3CC3C2=O)cc1 (configuration not stated) | 0.0794 (inactive) |
| COc1ccc(Cc2nc(-c3ccccn3)no2)cc1OC | 0.0708 (inactive) |
| CCn1c(/C=C/Nc2ccccc2)[n+](CC)c2ccc(C(=O)OCC(F)(F)F)cc21 | 0.0522 (active) |
